# PubChem BioAssay (NCI)
# The panel holds about 83,000 compounds, 20% with a hit somewhere; the sample as a whole holds those more often.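 Single-dose data. Exposure time 48 hours. Values below 10 considered active.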 Values without a mark were called inactive. Active and inactive are the calls of the source.
# Test system: DU-145 prostate
# Experiment: NCI-60 one-dose screen, 48 h (100 = growth as untreated, 0 = no growth, -100 = all killed)
# Conditions: 10 µM unless noted
row,Structure (SMILES),growth
1,COc1ccc(-c2nc3ccc4[nH]ncc4c3c3c2CCCC3)cc1B(O)O,45.9%
2,CC/C=C\C[C@H](O)C/C=C1/C(=O)C=C[C@@H]1C/C=C\CCCCO,28.3%
3,O=C(/C=C/c1c(Cl)nc2sccn12)c1nccs1,112%
4,O=c1[nH]ccc2nc(N3CCC(O)CC3)nc(Nc3ccc(N4CCOCC4)cc3)c12,59.8%
5,COc1ccc2c(c1)CCCN2c1c2ccccc2nc2ccccc12,5.71% (active)
6,COc1ccc(N=C(c2ccccc2)C2C(=O)c3ccccc3C2=O)cc1,99.8%
7,Cc1c(O)cc(-c2cnc(N/N=C\c3ccc(Cl)cc3)s2)c(O)c1C,100%
8,NS(=O)(=O)c1ccc(-n2nc(C(=O)N/N=C\c3ccc(F)cc3)cc2-c2ccc(Cl)cc2)cc1,104%
9,CCN1CCN(c2nc(C)cc(NCc3cc(Nc4ccnc5cc(Cl)ccc45)ccc3F)n2)CC1,38%
10,COc1ccc2[nH]c(O)c(/C=c3/cc4c(c(-c5ccc(F)c(OC)c5)n3)=Nc3ccccc3-4)c2c1,30.3%
11,CCCCCS(=O)(=O)Nc1ccc(C(=O)O)cc1,103%
12,CN(C)CC1C(=O)O[C@H]2[C@H]1CC/C(COC(=O)c1cc3ccccc3[nH]1)=C\CC[C@@]1(C)O[C@@H]21 (some centres undefined),-17.7% (active)
13,N#CC1=C(c2ccc(Br)cc2)NC(SCC(=O)c2ccc(Br)cc2)NC1=O (centres undefined),108%
14,O=c1c2c3c(sc2n2c(-c4cn(-c5ccccc5)nc4-c4ccc(Cl)cc4)nnc2n1Cc1ccccc1)CCCC3,103%
15,COc1cc(/C=C/C(=O)c2cccc(-n3cc(-c4ccccc4)[nH]c3=O)c2)ccc1O,81.1%
16,CCCCCCCCCOc1c(OC)cc(C2CC(=O)Nc3c2c(C)nn3-c2nc3ccccc3[nH]2)cc1OC (centres undefined),1.94% (active)
17,Cc1ccc2c(c1)Sc1c(ccc3ccccc13)N2,82.9%
18,CC(C)(C)C(CCc1ccc(Cl)cc1)N1CCN(C2CCCCC2)CC1 (centres undefined),25.3%
19,COc1ccc(C2=NN(C(=O)c3cc(OC)c(OC)c(OC)c3)C(c3ccc(Cl)cc3)C2)cc1OC (centres undefined),7.23% (active)
20,Cc1cc(NCc2cc(Nc3ccnc4cc(Cl)ccc34)ccc2F)nc(N2CCSCC2)n1,23.6%
21,N#Cc1c(-c2cccc(Cl)c2)cc(-c2cccc(F)c2)[nH]c1=O,98.6%
22,O=C(CSc1nnc(-c2ccc(NC(=O)c3cccnc3)cc2)o1)N[C@@H](Cc1ccc(O)cc1)C(=O)O,117%

# Test system: K-562 leukemia
# Experiment: as above
# Conditions: 10 µM unless noted
row,Structure (SMILES),growth
1,CCN(CC)c1nc(SCC(=O)Nc2nc3ccc(C)cc3s2)nc(-c2ccccc2)c1C#N,86.5%
2,Cn1cc(-c2csc(-c3cccc(F)c3)n2)c2cccnc21,2.45% [100 µM] (active)
3,CCN1CCN(c2cc(C)nc(NCc3cc(Nc4ccnc5cc(Cl)ccc45)ccc3F)n2)CC1,4.69% (active)
4,CSc1n(Cc2ccc3ccccc3c2)c(C)c[n+]1Cc1ccc2ccccc2c1,8.26% (active)
5,NC(=N\N=C/c1cccc([N+](=O)[O-])c1)/C(N)=N\N=C/c1cccc([N+](=O)[O-])c1,36.1%
6,COc1ccc(-c2csc(C3=C(O)CN(C(C)C)C3=N)n2)cc1OC,87.7%
7,COc1ccc(-c2ccc3c(c2)sc2nc(-c4ccc(F)cc4)cn23)cc1,76.6%
8,Cc1ccc(S(=O)(=O)NCC[C@@H]2C[C@H]2c2cc3ccccc3s2)cc1,85.1%
9,Cc1cccc(NC(=O)CSc2nc3ccccc3[nH]2)c1,102%
10,C[n+]1cc2cc(C(N)=O)[nH]c3c(=N)c(Cl)c(N)c1c23,53%
11,CCN(CC)CCCNc1ccc(Nc2ccc(OC)cc2)cc1,34.1%
12,O=C1C=C[C@]2(C[C@@H](c3cccc(C(F)(F)F)c3)O[C@@H](c3cccc(C(F)(F)F)c3)O2)O1,-4.01% (active)
13,Cc1nc2c(c(N3CCCc4ccccc43)n1)CCC2,4.8% (active)
14,Cc1cc(Cl)nc(NCc2cc(Nc3ccnc4cc(Cl)ccc34)ccc2F)n1,26.9%
15,COc1ccc(NC(=O)CSc2nnc(-c3cc(-c4ccc(S(N)(=O)=O)cc4)nc4ccccc34)n2-c2ccccc2)cc1,66.4%
16,COc1ccc(-c2nc3ccc4[nH]ncc4c3c3c2CCCC3)cc1B(O)O,59.8%
17,CC/C=C\C[C@H](O)C/C=C1/C(=O)C=C[C@@H]1C/C=C\CCCCO,6.44% (active)
18,O=C(/C=C/c1c(Cl)nc2sccn12)c1nccs1,84.3%
19,O=c1[nH]ccc2nc(N3CCC(O)CC3)nc(Nc3ccc(N4CCOCC4)cc3)c12,70.1%

row,Structure (SMILES),growth
1,COc1ccc2c(c1)CCCN2c1c2ccccc2nc2ccccc12,9.39% (active)
2,COc1ccc(N=C(c2ccccc2)C2C(=O)c3ccccc3C2=O)cc1,75.4%
3,Cc1c(O)cc(-c2cnc(N/N=C\c3ccc(Cl)cc3)s2)c(O)c1C,72.2%
4,NS(=O)(=O)c1ccc(-n2nc(C(=O)N/N=C\c3ccc(F)cc3)cc2-c2ccc(Cl)cc2)cc1,87.9%
5,CCN1CCN(c2nc(C)cc(NCc3cc(Nc4ccnc5cc(Cl)ccc45)ccc3F)n2)CC1,-38.3% (active)
6,COc1ccc2[nH]c(O)c(/C=c3/cc4c(c(-c5ccc(F)c(OC)c5)n3)=Nc3ccccc3-4)c2c1,0.38% (active)
7,CCCCCS(=O)(=O)Nc1ccc(C(=O)O)cc1,104%
8,CN(C)CC1C(=O)O[C@H]2[C@H]1CC/C(COC(=O)c1cc3ccccc3[nH]1)=C\CC[C@@]1(C)O[C@@H]21 (some centres undefined),-11.4% (active)
9,N#CC1=C(c2ccc(Br)cc2)NC(SCC(=O)c2ccc(Br)cc2)NC1=O (centres undefined),91.1%
10,O=c1c2c3c(sc2n2c(-c4cn(-c5ccccc5)nc4-c4ccc(Cl)cc4)nnc2n1Cc1ccccc1)CCCC3,89.7%
11,COc1cc(/C=C/C(=O)c2cccc(-n3cc(-c4ccccc4)[nH]c3=O)c2)ccc1O,20.9%
12,CCCCCCCCCOc1c(OC)cc(C2CC(=O)Nc3c2c(C)nn3-c2nc3ccccc3[nH]2)cc1OC (centres undefined),9.07% (active)
13,Cc1ccc2c(c1)Sc1c(ccc3ccccc13)N2,39.7%
14,CC(C)(C)C(CCc1ccc(Cl)cc1)N1CCN(C2CCCCC2)CC1 (centres undefined),9.18% (active)
15,COc1ccc(C2=NN(C(=O)c3cc(OC)c(OC)c(OC)c3)C(c3ccc(Cl)cc3)C2)cc1OC (centres undefined),4.27% (active)
16,Cc1cc(NCc2cc(Nc3ccnc4cc(Cl)ccc34)ccc2F)nc(N2CCSCC2)n1,-24.9% (active)
17,N#Cc1c(-c2cccc(Cl)c2)cc(-c2cccc(F)c2)[nH]c1=O,85.5%
18,O=C(CSc1nnc(-c2ccc(NC(=O)c3cccnc3)cc2)o1)N[C@@H](Cc1ccc(O)cc1)C(=O)O,93.6%
